Compound activity (PubChem)
GPR151 ag: activators of human GPR151; PathHunter beta-arrestin GPR151 cells, luminescence; activation, % at 11.2 µM; hit rate 1% among 650,000; AID 1508602; in the data active means activation above about 4.9%;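 further: 0% = median of compound wells and 100% = cells with positive control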
Target sequence (Q8TDV0 whole entry, looked up): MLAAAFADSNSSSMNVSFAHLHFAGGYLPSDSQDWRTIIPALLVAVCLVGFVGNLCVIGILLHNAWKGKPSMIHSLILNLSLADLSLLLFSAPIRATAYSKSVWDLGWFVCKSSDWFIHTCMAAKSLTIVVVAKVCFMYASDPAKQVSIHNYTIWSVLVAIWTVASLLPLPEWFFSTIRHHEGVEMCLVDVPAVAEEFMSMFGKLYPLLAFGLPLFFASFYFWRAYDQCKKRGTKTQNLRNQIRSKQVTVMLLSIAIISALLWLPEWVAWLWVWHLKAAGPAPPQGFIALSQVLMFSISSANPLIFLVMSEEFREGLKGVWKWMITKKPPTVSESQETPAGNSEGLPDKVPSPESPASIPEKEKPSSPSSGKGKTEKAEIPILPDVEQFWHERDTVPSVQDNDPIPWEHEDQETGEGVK
TEAD-YAP inh: TEAD-YAP interaction inhibition | HEK-TIYL cells, TEAD-Gal4/YAP UAS-luciferase luminescence | inhibition, % at 9.12 µM | hit rate 1.4% among 640,000 | AID 1259422; in the data active means inhibition above about 32%;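 further: 0% = median of test compound wells and 100% = reference inhibitor wells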
FBW7 activator: activators of human E3 ligase FBW7 | Q969H0 | AlphaScreen FBW7–phospho-cyclin E peptide binding, activator screen | normalized activity (activation), % at 26.1 µM | hit rate 0.13% among 650,000 | AID 1259310; in the data active means normalized activity above about 1.9%;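 further: purified mutant Fbw7 with reduced substrate affinity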
MITF primary: human MITF inhibition, primary screen | O75030 | AlphaScreen MITF homodimerization, bead proximity signal | hit rate 0.91% among 650,000 | inhibition, % at 2.6 µM; in the data active means inhibition above about 50%;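 further: 0% = vehicle wells with protein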
GPR151 confirm: human GPR151 activation, confirmation screen. GPR151 PathHunter beta-arrestin cells, luminescence, 90 min; % of EA-reagent control over plate median. 6,700 tested, under 10 active. AID 1508609. shares compounds with GPR151 ag. activation, % at 11.2 µM;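 active means mean percent activation across replicates above the confirmation screen cutoff of 4.91%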
GPR119 counter: counter-screen for GPR151 activators: effect on human GPR119; activation, % at 11.2 µM; shares compounds with GPR151 ag; hit rate 0.3% among 6,700; GPR119 PathHunter beta-arrestin cells, luminescence, 90 min; 0 = compound-well median, 100 = enzyme-acceptor control; AID 1508611;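 active means mean percent activation in the counterscreen above 29.09%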;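 further: counterscreen on off-target GPR119 to flag nonselective hits from the GPR151 activator screen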
An asterisk follows results filed as active; nt = no result shown. Compounds with a hit are over-represented: about 3.5% of the library has one in this group of screens.

SMILES	GPR151 ag	TEAD-YAP inh	FBW7 activator	MITF primary	GPR151 confirm	GPR119 counter
Cc1c(N=Nc2ccc([N+](=O)[O-])cc2S(=O)(=O)O)co[n+]1[O-]	1	2	0	5	nt	nt
C=CCNC(=S)N1CCNC(=O)C1CC(=O)Nc1cc(Cl)ccc1OC (stereo not given)	1	-1	0	-4	nt	nt
O=C(OCc1ccc(Br)cc1)c1ccc(N2CCCC2=O)cc1	7.3*	4	0	3	1	14
O=C(c1oc2ccccc2c1N1CCCCC1)N1CCCCC1	5.0*	10	0	0	-1	0
O=C(N=C1N=C2C=CC(Cl)=CN2Cc2ccccc21)c1ccc(Cl)c([N+](=O)[O-])c1	17*	-16	0	-1	1	-6
COc1ccc(C(c2ccc(OC)cc2)N(NC(=O)C(O)(c2ccc(OC)cc2)c2ccc(OC)cc2)C(C)=O)cc1	1	12	0	1	nt	nt
CCOc1ccc(-n2nnnc2SCC(=O)N2CCOCC2)cc1	5.3*	3	0	-14	0	6
COc1cc(C(=O)NCc2ccc(C(=O)NCCc3ccccc3)cc2)cc(OC)c1OC	-1	-5	0	11	nt	nt
CCOC(=O)C(C)Oc1cc(C)cc2oc(=O)cc(-c3ccccc3)c12 (stereo not given)	3	17	0	-6	nt	nt
CS(=O)(=O)N(CC(=O)N1CCN(c2ccccc2)CC1)Cc1ccc(Cl)cc1	5.0*	-1	1	-2	0	-1
C=CCc1ccccc1OCCN1CCCC1	0	8	0	26	nt	nt
CC(=O)c1ccc(Cc2c(O)[nH]c(=O)[nH]c2=O)cc1	-1	-4	0	13	nt	nt
O=C(CCC(=O)OCc1ccc([N+](=O)[O-])cc1)OCc1ccc([N+](=O)[O-])cc1	5.5*	-7	0	-2	0	5
COC(=O)c1ccccc1NC(=O)Nc1ccc(Cl)cc1	-1	3	0	21	nt	nt
CCOC(=O)C1=C(c2ccccc2)N=c2s/c(=C\c3ccco3)c(=O)n2C1c1cccs1 (stereo not given)	0	-1	1	27	nt	nt
CC(=O)NCc1ccc(-c2csc(N)n2)cc1	2	13	0	-5	nt	nt
CC(C)CN(C(=O)c1ccccc1Cl)c1nnc(-c2ccncc2)s1	6.3*	-6	-1	12	0	-2
O=S(=O)(c1ccc(Cl)cc1)N1CCN(c2ccc(Cl)cc2)CC1	0	-15	0	-3	nt	nt
CC(=O)CC(C)C(=O)N1CCCC(c2nc(C)ncc2-c2cccc(C)c2)C1 (stereo not given)	6.4*	-3	0	0	1	-2
O=C(COC(=O)C(Cc1ccccc1)N1C(=O)c2ccccc2C1=O)c1ccccc1 (stereo not given)	2	2	0	-5	nt	nt
O=c1oc2c(Cl)cc(Cl)cc2cc1-c1nc(-c2ccc(Oc3ccccc3)cc2)cs1	-1	2	0	-2	nt	nt
O=C(Nc1ccc(Cl)c(-c2nc3cc(Cl)ccc3o2)c1)c1ccc([N+](=O)[O-])o1	7.0*	11	0	13	1	9
CCOC(=O)CNS(=O)(=O)Cc1ccccc1	6.8*	4	1	20	0	-7
Cc1ccc(C)c2nc(N3CCOCC3)c(C#N)cc12	-1	-5	0	-2	nt	nt
CN(C)c1ccc2nc3c(nc2c1)C(=O)c1ccccc1C3=O	-2	-20	0	-8	nt	nt
SMILES	GPR151 ag	TEAD-YAP inh	FBW7 activator	MITF primary	GPR151 confirm	GPR119 counter
CCCNc1nc(-c2c(C)noc2C)nc2c1ncn2C1CCCCC1	5.5*	-46	0	-1	0	-4
CCN(CC)C(=S)SCCC(=O)NC(=O)Nc1ccc(F)cc1	24*	14	-1	1	-1	-3
O=C(c1ccccc1)N1CCN(CC2CC=CCC2)CC1 (stereo not given)	-1	-4	0	41	nt	nt
Cc1sc(NC(=O)CCS(=O)(=O)c2ccc(Cl)cc2)c(C#N)c1C	5.2*	2	0	11	0	1
COCCC(=O)Nc1ccc2c(c1)CN(C(=O)c1ccc(CSC)o1)CC2	9.4*	-14	0	17	0	2
CC(c1ccccc1)N1CC(C(=O)N2CCN(c3ccc(F)cc3)CC2)CC1=O (stereo not given)	5.2*	2	0	4	-1	-17
